Compound activity: PubChem, National Center for Advancing Translational Sciences (NCATS)
This is a sample that favours compounds with a hit; in the whole collection about 14% have one here.
Pf growth 48h – P. falciparum growth inhibition at 48 hours (one generation); P. falciparum luciferase growth in erythrocytes, 48 h; Potency, µM (top dose mostly 28.7 µM), for inactives: at the top dose activity change, negative = inhibition, usual class: inhibitors; actives 5.9% (n = 310,000); note: potency is the fitted concentration of half-maximal effect
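Erythrocytes infected with P. falciparum carrying an integrated firefly luciferase reporter (2% hematocrit, 0.1% parasitemia final) were exposed to compounds in RPMI 1640 with 0.5% Albumax at 37 C, 5% CO2. Growth inhibition was scored as reduced luminescence.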
MARV entry inh – inhibitors of Marburg virus binding or cell entry; Potency, µM (doses to about 37.8 µM), for the others: at the top dose activity change, negative = inhibition, hits mostly inhibitors; AID 540276; actives 1.8% (n = 300,000); Marburg virus pseudotyped entry inhibition, cell reporter; calls by dose curve; tested in HEK293 cells; note: potency is the fitted concentration of half-maximal effect
HCV inhibitor – HCV inhibition; Huh7.5.1 HCVcc-Cre infection, luciferase reporter, 44 h; Potency, µM (highest dose often 41.8 µM), for the others: at the highest dose activity change, negative = inhibition, usual class: inhibitors; actives 3.4% (n = 340,000); AID 651820; note: potency is the fitted concentration of half-maximal effect
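HCVcc-Cre virus at an moi near 0.5 was added right after compound to cells cultured 4 h from seeding (1,000 cells/well). Luciferase activity was determined 44 h later, 15 min after substrate addition at RT.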
LASV entry inh – blocks Lassa virus binding to or entry into cells; Lassa virus pseudotype entry inhibition, cell reporter; Potency, µM (titrated, usually from 37.9 µM), inactives show at the highest dose activity change, negative = inhibition, hits mostly inhibitors; actives 1.2% (n = 300,000); AID 540256; calls by dose curve; tested in HEK293 cells; note: potency is the fitted concentration of half-maximal effect; nearly all actives have a fitted effect of over 50% in size
Pf growth 96h – P. falciparum growth inhibition at 96 hour, primary screen for plastid delayed-death inhibitors. P. falciparum luciferase reporter growth, 96 h. actives 6.9% (n = 320,000). AID 504834. Potency, µM (top dose mostly 28.7 µM), for inactives: at the highest dose activity change, negative = inhibition, actives largely listed as inhibitors; note: potency is the fitted concentration of half-maximal effect
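Luminescence readout: decreased luciferase signal marks inhibited growth of reporter-expressing P. falciparum in infected red cells (2% hematocrit, 0.05% parasitemia final), exposed to compound two generations (96 h, 37 C, 5% CO2).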
HCMV antiviral – human cytomegalovirus inhibition; actives 4.5% (n = 410,000); AID 1259415; HFF cells, HCMV-luciferase reporter, 72 h; active compounds read low; activity change, negative = inhibition, % at 57.5 µM; in the data active = activity change below about -60%; inconclusive = no clear call, values can overlap the other calls; inactive = above about -39%
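HFF cells seeded 16 h at 37C, treated with compounds, infected with luciferase-reporter HCMV at MOI 1 PFU/cell; luciferase read at 72 h post infection, normalized to buffer-only and Salinomycin controls.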
* hit, by the source's call; ? = inconclusive; nt = no result shown; [ ] = dose if it differs, or a comment. Unless noted, calls come from the whole dose curve; as a rule, active = well fitted inhibition curve with a large enough effect; inconclusive = small, poorly fitted or top-dose-only effect, or another doubt; inactive = no such curve, though single readings can be large or run the other way. % is set by controls: 0 for no effect and ±100 for the full control effect.

SMILES | Pf growth 48h | MARV entry inh | HCV inhibitor | LASV entry inh | Pf growth 96h | HCMV antiviral
O=S(=O)(c1cccs1)N1CCN(S(=O)(=O)c2cccs2)CC1 | 17.2% | -0.3%[46.1 µM] | 6.4% | nt | ? | -16.2
CCOc1ccc(NCc2cccn2-c2nnc(N3CCC(C(=O)NCc4ccccc4Cl)CC3)s2)cc1 | nt | 1.1%[46.1 µM] | nt | nt | nt | -30.1
Cn1c(SCc2cccc(C#N)c2)nc2ccccc2c1=O | 10.4µM* | -7.0%[46.1 µM] | 31.6µM* | ? | 68.8% | -64.3*
CS(=O)(=O)c1ccc(C(=O)OCC(=O)N2CCN(CCC3CCCCC3)CC2)cc1[N+](=O)[O-] | nt | nt | nt | nt | nt | -102.8*
Clc1ccc(CCNC(c2cccc(Cl)c2)c2nnc(-c3ccccc3)o2)cc1 (stereo not drawn) | nt | ? | nt | -0.7%[46.1 µM] | nt | 4.7
O=C(NC1CCN(Cc2ccccc2)CC1)c1cccc(S(=O)(=O)Nc2ccc(Br)cc2)c1 | 11.7µM* | ? | ? | ? | ? | -68.6*
COc1ccc(-c2cn3cccnc3n2)cc1NC(=O)Nc1ccc(Cl)cc1 | nt | nt | nt | -14.5%[46.1 µM] | nt | -35.8
COc1ccc(NC(C)C(=O)Nc2cc(C(F)(F)F)ccc2N2CCOCC2)c(OC)c1 (stereo not drawn) | 0.117µM* | ? | ? | -27.0% | 0.0465µM* | -13.7
O=C(Nc1ccc(Cl)c(-c2nc3ccccc3o2)c1)c1cccc2c(Cl)cccc12 | nt | 2.7%[46.1 µM] | nt | -28.3%[46.1 µM] | nt | 19.1
C/C(=N\NC(=O)c1ccco1)c1cccc2ccccc12 | 9.28µM* | -6.2%[46.1 µM] | ? | 13.4% | -20.9% | -2.3
COc1ccc(N2CCCn3c2nc2c3c(=O)n(Cc3ccc(C)cc3)c(=O)n2C)c(OC)c1 | 9.28µM* | ? | ? | ? | 0.0% | -12.9
CCOc1ccc(Br)cc1S(=O)(=O)NC1=NCCCCC1 | nt | ? | -6.7% | 13.9% | nt | -63.8*
COc1ccc(CN2CCN(c3ccccc3)CC2)c(C)c1C | nt | ? | -5.7% | 10.3µM* | -14.2% | -19.0
C/C(=N\NC(=O)c1ccccc1O)c1ccc(Br)s1 | 13.1µM* | ? | -10.4% | ? | 37.9% | -26.6
O=C(c1ccco1)N(Cc1ccc2c(c1)OCO2)Cc1cc2cc3c(cc2[nH]c1=O)OCO3 | 45.4% | nt | -11.1% | nt | 11.7µM* | ?
Cc1cc(OCC(=O)N2CCOCC2)ccc1NC(=O)c1ccccc1C | 41.3% | 15.5%[46.1 µM] | 8.2% | -1.2%[46.1 µM] | 18.3% | 55.7
CC(C)(C)NC(=O)C(c1ccncc1)N(C(=O)Cn1nnc(-c2cccs2)n1)C1CCCCC1 (stereo not drawn) | 9.28µM* | -1.4% | 18.7% | -17.5% | 31.6% | 8.8
C=CC[C@H]1CC(Cc2ccccc2)=C[C@H](CC=C)N1 | 0.233µM* | ? | -23.1% | -10.9% | 0.0738µM* | -11.8
O=[N+]([O-])c1ccc(Nc2nc(N/N=C/c3cccc(F)c3)nc(N3CCCC3)n2)cc1 | 2.94µM* | ? | ? | ? | ? | 38.3
C/C(=N\NC(=O)c1ccc(C(=O)N/N=C(\C)c2ccco2)o1)c1ccco1 | ? | 2.0% | -4.9% | 7.5% | 2.62µM* | 28.5
CCC(Sc1nc2ccccc2c2nc(CCc3c(C)n[nH]c3C)nn12)C(=O)Nc1ccc(OC)cc1 (stereo not drawn) | nt | nt | nt | -3.2%[46.1 µM] | nt | -10.8
COc1cc(CNCC(C)C)c(Br)cc1OCC(=O)NCc1ccccc1 | -19.3% | 2.4% | ? | 16.7% | ? | 14.7
Cc1ccc(C(=O)Nc2ccccc2C(=O)N2CCN(c3ccccc3)CC2)cc1 | 22.4% | -24.3%[46.1 µM] | 7.8% | -17.4%[46.1 µM] | 114.4% | -31.9
CCOC(=O)CSc1nc(C)cc(C)n1 | nt | ? | 11.5% | 14.5% | -8.0% | 20.7
NC(=O)N/N=C/c1ccc([N+](=O)[O-])o1 | 11.7µM* | nt | ? | nt | 5.36µM* | -20.8
SMILES | Pf growth 48h | MARV entry inh | HCV inhibitor | LASV entry inh | Pf growth 96h | HCMV antiviral
O=C(CSc1nc2nn(-c3ccccc3)c(=O)c-2c2n1CCCCC2)c1ccc(OC(F)F)cc1 | nt | nt | 7.94µM* | nt | nt | 0.0
Cc1ccc2oc(=O)cc(CN3CCN(C/C=C/c4ccccc4)CC3)c2c1 | ? | -14.6%[46.1 µM] | 10µM* | -8.8% | 8.28µM* | 19.0
NC(C(=O)O)C1CC(Cl)=NO1 (stereo not drawn) | ? | -26.1% | 1.9%[8.37 µM] | 2.2% | 3.29µM* | nt
COc1ccc(CNC(=O)c2sc3nc4n(c(=O)c3c2C)CCC4)cc1 | nt | nt | nt | -13.7%[46.1 µM] | nt | 16.0
Cc1ccc(Cl)cc1NC(=O)C(=O)NCCc1sc(-c2ccc(F)cc2)nc1C | nt | nt | nt | 15.3%[46.1 µM] | nt | 20.9
COc1ccc(N2CCN(c3ccc(-c4nc(-c5ccccc5)no4)cc3[N+](=O)[O-])CC2)cc1 | nt | 4.1%[46.1 µM] | nt | -2.2%[46.1 µM] | nt | -9.8
CCN(CC(=O)Nc1c(F)cccc1F)C(=O)c1ccc(=O)n(C)n1 | nt | 18.8% | 10.8% | 11.7% | nt | -9.8
Cc1ccc2nc3c(c(Nc4ccc5c(c4)OCCO5)c2c1)CCC3 | 4.15µM* | ? | ? | 14.1µM* | ? | -66.2*
NS(=O)(=O)c1ccc(N2N=C(c3ccccc3)CC2c2ccc(F)cc2)cc1 (stereo not drawn) | 11.7µM* | ? | ? | ? | ? | 4.3
COc1ccccc1C(CNC(=O)c1cccc(S(=O)(=O)Nc2ccc(C)cc2)c1)N(C)C (stereo not drawn) | ? | ? | nt | -16.4% | ? | -76.4*
CCC(=O)Nc1nc(C)c(-c2csc(Nc3ccc(S(=O)(=O)Nc4cc(C)on4)cc3)n2)s1 | nt | 0.4% | nt | nt | 22.6% | nt
CC1=CC[C@@H](COc2ccccc2)O[C@@]2(C1)C(=O)N(Cc1ccc(F)cc1)c1cccc(Br)c12 | nt | -10.4%[14.2 µM] | nt | nt | nt | nt
COCC(=O)Nc1cc(Cl)ccc1C | 1.8% | 16.1%[46.1 µM] | -2.6% | 16.4% | ? | -30.5
CC(C)(C)c1ccc(C(=O)Nc2ccc(N3CCOCC3)cc2)cc1 | nt | ? | 1.78µM* | -28.3% | ? | -78.5*
C/C(=N\Nc1ccccn1)c1ccc(OC(F)F)cc1 | 5.4% | ? | 8.91µM* | nt | 57.5% | 34.1
CCOc1ccc(S(=O)(=O)N(C)C2CCCCC2)cc1 | 28.4% | 12.0%[46.1 µM] | -1.6% | 5.5%[46.1 µM] | 1.65µM* | -12.4
COc1ccccc1CNC(=O)Nc1ccc2c(c1)N(C)C(=O)c1ccccc1S2 | nt | 4.8%[46.1 µM] | nt | -2.1%[46.1 µM] | nt | ?
CCOC(=O)c1c(C)n(C)c2cc(-c3ccc(C)cc3)c(O)cc12 | ? | -9.6%[46.1 µM] | ? | 3.9%[46.1 µM] | ? | ?
COc1ccc(C(=O)O/N=C(\N)Cc2ccc(Cl)cc2)cc1OC | 7.38µM* | ? | 31.6µM* | 11.2µM* | 10.4µM* | ?
Cc1ccc[n+](CC(=O)Nc2cc(C(F)(F)F)ccc2Cl)c1 | ? | 6.0% | 0.0% | 5.4% | ? | -21.9
CN(C)S(=O)(=O)c1cccc(C(=O)NCC(=O)NC2CCN(Cc3ccccc3)CC2)c1 | 2.2% | -7.9%[46.1 µM] | -24.2% | 10.0%[46.1 µM] | 0.0% | -14.5
CC(NC(=O)c1ccc2c(c1)N(Cc1cccc(F)c1)C(=O)c1ccccc1S2)c1ccccc1 (stereo not drawn) | nt | nt | nt | 2.3%[46.1 µM] | nt | 3.2
